# Hits are enriched below; roughly 3.9% of the tested compounds scored in any of these assays.
# USP2a block: inhibitors of human ubiquitin-specific protease USP2a; O75604; Potency, µM (series often up to 38.3 µM), inactives show top-dose activity change, negative = inhibition, actives largely listed as inhibitors; AID 463254; 0.01% of 330,000 active; USP2 core, Ub-CHOP2 coupled fluorogenic reporter, 485/531;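 note: potency is the fitted concentration of half-maximal effect; plate controls were DMSO wells for no effect and full inhibition by NEM control for full effect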
#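 USP2 core (10nM final) preincubated 30min RT with compound in 20mM Tris-HCl pH 8.0, 2mM CaCl2, 2mM beta-mercaptoethanol, 0.05% CHAPS; 25nM Ub-CHOP2 plus 25nM reporter substrate added, fluorescence (Ex485/Em531) read after 60min.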
# D1 ag: agonists of human D1 dopamine receptor; AID 504660; 1% of 360,000 active; activation, % at 2 µM; HEK293 T-REx D1 cells, calcium flux, agonist mode; in the data active = activation above about 30%; note: 0% is about no effect
#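 Tetracycline-induced HEK293 TREx D1 cells, force-coupled to calcium signalling, were dye-loaded with a no-wash calcium kit. Compound was pin-added after a 10 s baseline. Fluorescence was read kinetically at 1 cycle/s for 180 s, with calcium rises flagged as agonism.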
# GALK inhibitor: inhibitors of human galactokinase | AID 1868 | 0.007% of 270,000 active | Potency, µM (doses to about 57.5 µM), inactives show at the top dose activity change, negative = inhibition, actives largely listed as inhibitors | Purified GALK, Kinase-Glo residual ATP luminescence; note: potency is the fitted concentration of half-maximal effect; % is set by controls: 0 for no effect and ±100 for the full control effect
#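 5 nM enzyme, 35 uM ATP, 100 uM galactose, 20 mM HEPES pH8.0, 5 mM MgCl2; 1 h RT; residual ATP by Kinase-Glo Plus luminescence, qHTS format.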
# D1 antag: antagonists of human D1 dopamine receptor; AID 504652; activity change, negative = inhibition, % at 10 µM; HEK293 TREx D1 cells, calcium flux, dopamine EC80; stronger effect = lower value; 3.2% of 360,000 active; in the data active = activity change below about -30%; note: % is set by controls: 0 for no effect and ±100 for the full control effect
#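 Tetracycline-induced HEK293 T-REx cells with force-coupled D1 receptor were loaded with a no-wash calcium dye. Compound was added after a 10 s baseline and read kinetically for 180 s; EC80 dopamine was then added and calcium flux followed another 180 s.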
# Eya2 inh: blocks the phosphatase activity of human Eya2; O00167; recombinant Eya2, OMFP fluorescence dephosphorylation (OMFP is methylfluorescein phosphate); Potency, µM (highest dose often 76.9 µM), for the others: at the highest dose activity, negative = inhibition, actives largely listed as inhibitors; 0.006% of 330,000 active; note: potency is the fitted concentration of half-maximal effect; % is set by controls: 0 for no effect and ±100 for the full control effect
# Target sequence (O00167 whole entry, looked up): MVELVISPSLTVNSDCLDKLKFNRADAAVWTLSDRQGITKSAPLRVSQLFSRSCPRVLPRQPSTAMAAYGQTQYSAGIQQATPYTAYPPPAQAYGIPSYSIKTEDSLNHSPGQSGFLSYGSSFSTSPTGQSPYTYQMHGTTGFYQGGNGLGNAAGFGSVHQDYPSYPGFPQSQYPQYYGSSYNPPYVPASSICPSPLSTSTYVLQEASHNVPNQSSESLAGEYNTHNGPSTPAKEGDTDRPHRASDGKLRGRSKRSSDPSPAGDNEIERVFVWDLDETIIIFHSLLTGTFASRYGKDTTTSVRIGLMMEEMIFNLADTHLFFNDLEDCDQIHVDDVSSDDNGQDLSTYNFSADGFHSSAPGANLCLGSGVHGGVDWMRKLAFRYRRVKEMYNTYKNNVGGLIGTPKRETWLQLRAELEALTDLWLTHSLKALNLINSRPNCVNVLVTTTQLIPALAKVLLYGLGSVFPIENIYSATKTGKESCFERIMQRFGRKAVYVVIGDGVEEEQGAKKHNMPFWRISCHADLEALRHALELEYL
#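 Eya2 protein (added as 0.2 uM solution) was preincubated with compound for 10 min at ambient temperature in 50 mM HEPES pH 7.5, 50 mM NaCl, 5 uM MgCl2, 0.05% BSA, 1 mM DTT. OMFP (added at 50 uM) then reacted 10 min; fluorescence read at 485/525 nm.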
# D1 PAM: human D1 dopamine receptor positive modulation; P21728; HEK293 TREx D1 cells, calcium flux, dopamine EC20 potentiation; potentiation, % at 10 µM; 0.036% of 360,000 active; AID 504651; in the data active = potentiation above about 30%; note: 0% is about no effect
# The depositor's hits bear a star; · = not tested or not shown. Unless noted, calls come from the whole dose curve; as a rule, active = well fitted inhibition curve with a large enough effect; inconclusive = small, poorly fitted or top-dose-only effect, or effect the other way; inactive = flat fitted curve, though single readings scatter.
SMILES,USP2a block,D1 ag,GALK inhibitor,D1 antag,Eya2 inh,D1 PAM
COc1ccc2c(c1)[nH]c1c(=O)n(CCCN3CCOCC3)cnc12,-2%,1,-4%,-31*,5%,-6
O=C(N/N=C/C1CC=CCC1)c1ccc(Cl)cc1O (configuration not stated),1%,23,0%,-37*,4%,-16
COc1cccc(NC(=O)COc2ccccc2)c1,2%,3,-2%,13,3%,10
Cc1ccc(C(=O)Nc2ccccc2[N+](=O)[O-])cc1S(=O)(=O)N1CCOCC1,3%,1,-2%,-34*,1%,-6
CCc1ccccc1NC(=O)NC1CC2CCC(C1)N2Cc1cccs1 (configuration not stated),1%,3,3%,13,-1%,-4
CCn1c(=O)c2cc(C(=O)N(CCCOC(C)C)Cc3ccco3)sc2c2ccccc21,·,7,·,7,·,-1
c1ccc2c(c1)CCN(c1ncnc3nc[nH]c13)C2,4%,2,-2%,0,0%,1
COc1ccc(Cn2c(CCC(=O)Nc3ccccc3)nc3cccnc32)cc1,0%,1,-3%,10,8%,-6
Cc1nnc(SCC(=O)NC2CCCCC2)s1,3%,2,11%,5,5%,-2
Cc1ccc(-c2cccc(C3CC=CC4C3C(=O)N(Cc3ccccc3)C4c3cc(C)ccc3F)c2)cc1 (configuration not stated),7%,2,-3%,-66*,2%,-10
CCN(CC)S(=O)(=O)c1ccc2c(c1)nc(CN(C)C(=O)Nc1ccc(C)c(Cl)c1)n2C,·,0,·,12,·,1
c1ccc(CNc2nc(-c3ccccc3)nc3ccccc23)cc1,-9%,2,1%,-2,-6%,7
CC(=O)Nc1ccc(S(=O)(=O)NCCNS(=O)(=O)c2ccc(NC(C)=O)cc2)cc1,3%,0,6%,4,4%,-4
CC(C)N(C(=O)CSc1nc2ccc(Cl)cc2[nH]1)c1ccccc1,·,20,·,-44*,·,1
CCc1ccc(C(=O)NNc2ccc(F)cc2F)cc1,0%,0,3%,-51*,-5%,-7
Cc1cc2c(s1)c1cnn(Cc3c(F)c(F)c(C(F)(F)F)c(F)c3F)c(=O)c1n2C,·,1,·,7,·,1
Fc1ccc(-n2cc(-c3ccccc3)c3c(NCCc4ccccc4)ncnc32)cc1,·,0,·,28,·,4
O=S(=O)(NCCC1CC1(Cl)Cl)c1ccc(Cl)cc1 (configuration not stated),-2%,5,0%,-38*,-11%,-3
CC(=C/c1ccccc1)/C=N/NC(=O)CSc1nc(C)cc(C)n1,-2%,9,·,-34*,9%,-9
O=C(CCc1nc(-c2cccs2)no1)Nc1ccc([N+](=O)[O-])cc1,·,14,·,-28,·,-1
CCOC(=O)N1CCN(Cc2nc(-c3cccc(C)c3)no2)CC1,1%,10,0%,-31*,-36%,-1
CC1CCCC(NC(=O)CN2CCN(S(=O)(=O)c3cccs3)CC2)C1C (configuration not stated),0%,2,·,-42*,-5%,-11
O=C(NCCCN1CCN(c2ccccc2F)CC1)C1CCCN(S(=O)(=O)c2cnc[nH]2)C1 (configuration not stated),4%,4,2%,-53*,-12%,-9
CN1CCc2cccc3c2[C@@H]1Cc1ccc(O)c(O)c1-3,3%,17,6%,-58*,5%,-7
CCn1c(=O)n(CC)c2cc(N3CCCC3)c(NC(=O)Nc3cc(C)cc(C)c3)cc21,·,40*,·,-6,·,0
SMILES,USP2a block,D1 ag,GALK inhibitor,D1 antag,Eya2 inh,D1 PAM
CCc1nn(CC(=O)NCc2ccc(C)cc2)c(=O)c2cc3occc3n12,·,-2,·,-22,·,-4
Cc1ccccc1N=C1NC(=O)C(CO)(CO)S1,0%,2,-4%,-36*,6%,-4
O=C(NC1CCCCC1)c1cc2cc(Br)ccc2o1,0%,4,8%,-8,-7%,3
Cc1ccc2c(c1)CC(C)N2S(=O)(=O)c1nnc(NC(=O)c2ccccc2F)s1 (configuration not stated),·,0,·,5,·,-2
COc1ccc2[nH]c3c(c2c1)CCN1C(=O)N([C@@H](C)C(=O)NCCc2ccc(F)cc2)C(=O)[C@]31C,1%,1,·,-85*,5%,-6
COCCCNc1oc(/C=C/c2cc(OC)c(OC)c(OC)c2)nc1C#N,·,0,·,2,·,-2
O=C(C1=C[C@H](c2ccc(Br)cc2)C[C@H](OCCCCO)O1)N1CCN(Cc2ccccc2)CC1,0%,7,-2%,-30*,-9%,-3
O=C(NCCCN1CCCC1=O)C1CCN(S(=O)(=O)c2ccc(Cl)cc2)CC1,3%,1,·,2,9%,-2
CCCn1c(CCC(=O)Nc2cc(OC)cc(OC)c2)nc2cccnc21,·,1,·,-9,·,0
CC(=O)Nc1ccc(NS(=O)(=O)c2ccc3[nH]c4c(c3c2)CCCCC4)cc1,·,3,·,6,·,-4
CCCOc1ccc(N2C(=O)CC(NCc3ccncc3)C2=O)cc1 (configuration not stated),3%,1,5%,-59*,-9%,1
Cc1ccc(NC(=O)Cn2cc(S(=O)(=O)c3ccc(C)cc3)c(=O)c3cc4c(cc32)OCO4)cc1,·,5,·,2,·,3
COc1ccc(-n2cc(C(=O)c3cc(Cl)ccc3O)cc(C#N)c2=O)cc1,3%,20,-1%,-35*,1%,-10
Cc1ccccc1CN1C(=O)c2ccccc2Sc2ccc(C(=O)OCc3ccco3)cc21,·,7,·,14,·,1
CCc1ccc(C(=O)COC(=O)c2cnc(C)cn2)cc1,2%,6,10%,-33*,1%,-9
COc1ccc(C(F)(F)F)cc1NC(=O)c1nc2nc(C)cc(C(F)F)n2n1,2%,6,0%,-1,19%,1
Nc1nc(COC(=O)CCC(=O)c2ccccc2)nc(Nc2ccccc2)n1,-2%,3,·,-32*,-17%,-11
CCN(CC)C(=O)c1ccc(COc2ccc(Cl)c(C)c2)o1,-2%,8,-2%,-31*,-3%,-18
CN1/C(=C\C=N\O)C(C)(C)c2ccccc21,4%,-1,-1%,5,9%,2
CC(=O)c1cccc(NC(=O)c2oc(=O)c3ccccc3c2-c2ccccc2)c1,·,5,·,-43*,·,-2

# Screens: PubChem BioAssay, National Center for Advancing Translational Sciences (NCATS)
